Laboratory results from PubChem BioAssay AID1259339 (Broad Institute, 2017).
Activity calls are given as the source filed them.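 The calls were made as follows: active = fitted AC50 no higher than ten times the top tested dose (cut at about 90 µM in these data); inconclusive = flat curve with 30 to 70% signal loss, or bad fit; inactive = AC50 beyond ten times the top dose.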

Test: TruHit bead signal quenchers or artefacts – biochemical, TruHit kit, artefact control, dose response (AID 1259339)
Details: TruHit alphaLISA kit signal interference counterscreen; series mostly up to 80 µM; activity change, negative = signal loss: at the top concentration

Question: Which “activity change, negative = signal loss” value does the source give for O=C(NCCc1ccccc1)c1cc2cccnc2n(Cc2ccccc2)c1=O here?
Answer: -4.4% (inactive)

Question: Which “activity change, negative = signal loss” value does the source give for Cc1ccc(S(=O)(=O)Cc2ccc(C(=O)N3CCC4(CC3)OCCO4)o2)cc1 here?
Answer: -4.38% (inactive)

Question: Which AC50 does the source give for Nc1c(C(=O)NCc2ccco2)c2nc3ccccc3nc2n1CCN1CCOCC1 here?
Answer: 56.6 µM (active)

Question: For O=C(NC1(C(F)(F)F)Oc2ccc(Cl)cc2O1)N1CCC2(CC1)OCCO2 (centres undefined), which AC50 is on record?
Answer: > 160 µM (inactive)
